Records with an inconclusive call do not appear. A number with no mark means an inactive call. Active and inactive are the calls of the source. Calls follow the shape of the dose curve; as a rule, active = well fitted inhibition curve with a large enough effect; inconclusive = small, poorly fitted or top-dose-only effect; inactive = flat fitted curve, though single readings scatter.
Tested on: CP250
Test: qHTS profiling for inhibitors of Plasmodium falciparum proliferation (AID 504749); also: nearly all actives have a fitted effect of over 60% in size;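 as to activity, negative = inhibition: 0% = DMSO vehicle and full inhibition = artemisinin control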
Settings: P. falciparum in erythrocytes, SYBR Green DNA, 72 h; series mostly up to 28.7 µM; activity, negative = inhibition: at the top concentration
Summary of the method: (§1)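 P. falciparum-infected erythrocytes (0.3% parasitemia, 2.5% hematocrit final) were exposed to compounds for 72 h at 37 C in 5% CO2, then lysed with SYBR Green buffer overnight at room temperature; parasite DNA fluorescence was normalized to artemisinin and DMSO controls.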
Potency is read from the fitted curve at half-maximal effect.

SMILES	activity, negative = inhibition [%]	Potency
CCCCc1ccc(C(=O)O)nc1	3.22	–
O=[N+]([O-])c1ccc([As](=O)(O)O)cc1	–	7.08 µM (active)
NC1=NC(=O)N2CC12 (stereo not drawn)	-21.2	–
Cc1ccc(Cl)c(O)c1	5.98	–
CC(C)NC(C)Cc1ccc(I)cc1 (stereo not drawn)	-3.43	–
CCCCCCCCCCCCCCCC[N+](C)(C)C	–	8.91 µM (active)
CCCN1CCC[C@H](c2cccc(O)c2)C1	0.824	–
CN(C)[C@@H]1C(=O)C(C(N)=O)=C(O)[C@@]2(O)C(=O)C3=C(O)c4c(O)cccc4[C@@](C)(O)[C@H]3[C@H](O)[C@@H]12	-13.3	–
CN[C@@H]1C[C@@H](c2ccc(Cl)c(Cl)c2)c2ccccc21	-21.8	–
COC(=O)[C@@H](N)CCCN=C(N)N[N+](=O)[O-]	8.37	–
CC[N+]1(CCOC(=O)C(O)(c2ccccc2)c2ccccc2)CCCCC1	-2.18	–
CC(=O)[O][Hg][c]1ccccc1	–	7.08 µM (active)
Cc1cc(O)ccc1Cl	2.42	–
CCCCCCCCCC(CC)c1ccc(S(=O)(=O)O)cc1 (stereo not drawn)	0.471	–
O=C(O)COc1ccccc1	2.03	–
c1ccc(C2(c3ccccc3)CC2C2=NCCN2)cc1 (stereo not drawn)	-14.3	–
O=C(O)C(Cl)Cl	13.9	–
C#CC1(O)CCC2C3CCC4=CC(=O)CCC4(C)C3CCC21C (stereo not drawn)	3.7	–
CN1C2CCC1CC(OC(=O)c1cc(Cl)cc(Cl)c1)C2 (stereo not drawn)	-5.07	–
NC(=O)CN1CC(O)CC1=O (stereo not drawn)	5.9	–
C=CCN1CC[C@]23CCCCC2[C@H]1Cc1ccc(O)cc13 (stereo partly drawn)	8.81	–
C1CCC(NC2CCCCC2)CC1	9.05	–

Tested on: CP252
Test: as above
Settings: P. falciparum in erythrocytes, SYBR Green DNA, 72 h; series mostly up to 28.7 µM; activity, negative = inhibition: at the top concentration
Summary of the method: as §1

SMILES	activity, negative = inhibition [%]	Potency
CCCCc1ccc(C(=O)O)nc1	-13.7	–
O=[N+]([O-])c1ccc([As](=O)(O)O)cc1	–	7.08 µM (active)
NC1=NC(=O)N2CC12 (stereo not drawn)	-29.3	–
Cc1ccc(Cl)c(O)c1	-3.48	–
CC(C)NC(C)Cc1ccc(I)cc1 (stereo not drawn)	-13.5	–
CCCN1CCC[C@H](c2cccc(O)c2)C1	-3.51	–
COC(=O)[C@@H](N)CCCN=C(N)N[N+](=O)[O-]	4.78	–
CC[N+]1(CCOC(=O)C(O)(c2ccccc2)c2ccccc2)CCCCC1	-19.4	–
CC(=O)[O][Hg][c]1ccccc1	–	8.91 µM (active)
Cc1cc(O)ccc1Cl	-9.15	–
CCCCCCCCCC(CC)c1ccc(S(=O)(=O)O)cc1 (stereo not drawn)	2.8	–
O=C(O)COc1ccccc1	-0.692	–
c1ccc(C2(c3ccccc3)CC2C2=NCCN2)cc1 (stereo not drawn)	-16.4	–
O=C(O)C(Cl)Cl	0.948	–
C#CC1(O)CCC2C3CCC4=CC(=O)CCC4(C)C3CCC21C (stereo not drawn)	4.37	–
C[C@]12CCC(=O)C(O)=C1CC[C@@H]1[C@H]3CCC(=O)[C@@]3(C)CC[C@@H]12	-18.5	–
CN1C2CCC1CC(OC(=O)c1cc(Cl)cc(Cl)c1)C2 (stereo not drawn)	-15.7	–
NC(=O)CN1CC(O)CC1=O (stereo not drawn)	0.228	–
C=CCN1CC[C@]23CCCCC2[C@H]1Cc1ccc(O)cc13 (stereo partly drawn)	3.2	–
C1CCC(NC2CCCCC2)CC1	0.888	–

Tested on: CP256
Test: as above
Settings: P. falciparum in erythrocytes, SYBR Green DNA, 72 h; series mostly up to 28.7 µM; activity, negative = inhibition: at the top concentration
Summary of the method: as §1

SMILES	activity, negative = inhibition [%]	Potency
CCCCc1ccc(C(=O)O)nc1	-4.49	–
O=[N+]([O-])c1ccc([As](=O)(O)O)cc1	–	10 µM (active)
Cc1ccc(Cl)c(O)c1	-12.4	–
CC(C)NC(C)Cc1ccc(I)cc1 (stereo not drawn)	-20.1	–
CCCN1CCC[C@H](c2cccc(O)c2)C1	-2.02	–
COC(=O)[C@@H](N)CCCN=C(N)N[N+](=O)[O-]	-1.59	–
CC(=O)[O][Hg][c]1ccccc1	–	8.91 µM (active)
Cc1cc(O)ccc1Cl	7.85	–
CCCCCCCCCC(CC)c1ccc(S(=O)(=O)O)cc1 (stereo not drawn)	4.81	–
O=C(O)COc1ccccc1	7.93	–
O=C(O)C(Cl)Cl	7.35	–
C#CC1(O)CCC2C3CCC4=CC(=O)CCC4(C)C3CCC21C (stereo not drawn)	6.38	–
CN1C2CCC1CC(OC(=O)c1cc(Cl)cc(Cl)c1)C2 (stereo not drawn)	-18.2	–
NC(=O)CN1CC(O)CC1=O (stereo not drawn)	3.03	–
C=CCN1CC[C@]23CCCCC2[C@H]1Cc1ccc(O)cc13 (stereo partly drawn)	11.2	–

Tested on: CP260
Test: as above
Settings: P. falciparum in erythrocytes, SYBR Green DNA, 72 h; series mostly up to 28.7 µM; activity, negative = inhibition: at the top concentration
Summary of the method: as §1

SMILES	activity, negative = inhibition	Potency
CCCCc1ccc(C(=O)O)nc1	0.832%	–
O=[N+]([O-])c1ccc([As](=O)(O)O)cc1	–	7.08 µM (active)
NC1=NC(=O)N2CC12 (stereo not drawn)	–	10 µM (active)
Cc1ccc(Cl)c(O)c1	-1.14%	–
CC(C)NC(C)Cc1ccc(I)cc1 (stereo not drawn)	-3.33%	–
CC(=O)OCC1=C(C(=O)O)N2C(=O)[C@@H](N)[C@@H]2SC1	12.6% [at 12.8 µM]	–
CCCCCCCCCCCCCCCC[N+](C)(C)C	–	5.62 µM (active)
CCCN1CCC[C@H](c2cccc(O)c2)C1	-13.4%	–
COC(=O)[C@@H](N)CCCN=C(N)N[N+](=O)[O-]	0.45%	–
CC[N+]1(CCOC(=O)C(O)(c2ccccc2)c2ccccc2)CCCCC1	-3.01%	–
CC(=O)[O][Hg][c]1ccccc1	–	3.98 µM (active)
Cc1cc(O)ccc1Cl	-1.98%	–
CCCCCCCCCC(CC)c1ccc(S(=O)(=O)O)cc1 (stereo not drawn)	-1.79%	–
O=C(O)COc1ccccc1	-6.36%	–
O=C(O)C(Cl)Cl	1.93%	–
C#CC1(O)CCC2C3CCC4=CC(=O)CCC4(C)C3CCC21C (stereo not drawn)	9.08%	–
C[C@]12CCC(=O)C(O)=C1CC[C@@H]1[C@H]3CCC(=O)[C@@]3(C)CC[C@@H]12	-6.98%	–
CN1C2CCC1CC(OC(=O)c1cc(Cl)cc(Cl)c1)C2 (stereo not drawn)	-9.33%	–
NC(=O)CN1CC(O)CC1=O (stereo not drawn)	-22.2%	–
C=CCN1CC[C@]23CCCCC2[C@H]1Cc1ccc(O)cc13 (stereo partly drawn)	4.13%	–
C1CCC(NC2CCCCC2)CC1	1.38%	–

— PubChem BioAssay (NCATS)
